# Experimental data published in PubChem BioAssay (NCI).
# This is part of a sample that, as a whole, favours compounds with a hit. Of some 83,000 tested, about 20% had one in any assay.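 Each cell line was grown in a 96-well plate and treated with one concentration of compound for 48 hours. Values below 10 were considered active.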 Unmarked numbers belong to inactive results. Active and inactive are the calls of the source.
# How the values were obtained:
# Assay in all cases: NCI-60 one-dose screen, 48 h (100 = growth as untreated, 0 = no growth, -100 = all killed)
# Conditions in all cases: 10 µM unless noted
# SR leukemia = test system: SR leukemia
# OVCAR-8 ovarian = test system: OVCAR-8 ovarian
# OVCAR-5 ovarian = test system: OVCAR-5 ovarian
# OVCAR-4 ovarian = test system: OVCAR-4 ovarian
# SK-OV-3 ovarian = test system: SK-OV-3 ovarian
# IGROV1 ovarian = test system: IGROV1 ovarian
# OVCAR-3 ovarian = test system: OVCAR-3 ovarian
# HS 578T breast = test system: HS 578T breast
# NCI/ADR-RES ovarian = test system: NCI/ADR-RES ovarian
# T-47D breast = test system: T-47D breast
# BT-549 breast = test system: BT-549 breast
# MDA-MB-435 melanoma = test system: MDA-MB-435 melanoma
# SW-620 colon = test system: SW-620 colon
# MCF7 breast = test system: MCF7 breast
# HCT-116 colon = test system: HCT-116 colon
# HCC-2998 colon = test system: HCC-2998 colon
# KM12 colon = test system: KM12 colon
SMILES,growth (SR leukemia),growth (OVCAR-8 ovarian),growth (OVCAR-5 ovarian),growth (OVCAR-4 ovarian),growth (SK-OV-3 ovarian),growth (IGROV1 ovarian),growth (OVCAR-3 ovarian),growth (HS 578T breast),growth (NCI/ADR-RES ovarian),growth (T-47D breast),growth (BT-549 breast),growth (MDA-MB-435 melanoma),growth (SW-620 colon),growth (MCF7 breast),growth (HCT-116 colon),growth (HCC-2998 colon),growth (KM12 colon)
CC1=NC(=S)NC(c2ccccc2)/C1=C1/CC(c2ccccc2O)NN1 (centres undefined),97.8%,96.6%,101%,101%,98.2%,93.2%,109%,108%,104%,100%,99.6%,103%,100%,102%,99.6%,113%,104%
CCN(CC)CCOc1ccc(/C(=C(\C)Cc2ccc(OC)cc2)c2ccc(O)cc2)cc1,-52.4% (active),29%,69.3%,46.7%,64.5%,47.3%,46.7%,33.5%,53.1%,20.3%,56.7%,-67.8% (active),-25.2% (active),-14.8% (active),-34.8% (active),0.439% (active),32.4%
COc1cccc(C2C3=C(COC3=O)N(CCO)c3cc4c(cc32)OCCO4)c1 (centres undefined),9.73% (active),27.7%,29.8%,24.2%,22.6%,13.8%,-59.7% (active),-5.22% (active),-35.1% (active),65.3%,14.5%,-28.2% (active),17.7%,13.1%,3.53% (active),4.51% (active),-11.8% (active)
C#Cc1cccc(Nc2ncnc3ccc(-c4cnc(Cl)c(NS(C)(=O)=O)c4)cc23)c1,-9.92% (active),3.78% (active),-15.5% (active),9.21% (active),-25% (active),-55.8% (active),-72.5% (active),-21.4% (active),7.96% (active),-46.8% (active),-35.4% (active),-55.2% (active),2.56% (active),-0.512% (active),-55% (active),-62.5% (active),-54.3% (active)
COc1ccc(-c2csc(NC(=O)CSc3nc(C)cc(=O)[nH]3)n2)cc1,118%,102%,112%,104%,102%,101%,103%,96.8%,96.9%,89.2%,86.1%,108%,101%,92.8%,102%,117%,100%
COC(=O)c1ccc(-n2cc(CCCOS(=O)(=O)c3ccc(F)cc3)nn2)cc1,87.4%,96.2%,98.6%,94.4%,102%,–,107%,93.6%,106%,97.9%,101%,97.3%,100%,92.1%,99.6%,110%,100%
Cn1nc(-c2ccc(Cl)cc2)nc2c(=O)n(C)c(=O)nc1-2,-40.5% (active),-58.8% (active),-89.1% (active),-99.7% (active),32.6%,7.78% (active),-40.2% (active),-4.75% (active),-21.5% (active),-43.2% (active),-46.5% (active),-45.8% (active),-33.2% (active),-62.5% (active),-37.7% (active),-70.2% (active),-15.3% (active)
CSc1nn2c(-c3cc4cc(Br)ccc4oc3=O)ccnc2c1C#N,94.7%,104%,112%,101%,105%,97.2%,114%,109%,110%,99.7%,105%,101%,103%,94.9%,94.3%,102%,107%
CCN(CC)CCCC(Nc1c2ccc(Cl)cc2nc2ccc(OC)cc12)c1ccncc1 (centres undefined),-6.47% (active),58.4%,96.6%,68.5%,97.6%,75.7%,95.6%,97.5%,81.4%,113%,94.6%,93%,61.9%,61.2%,60.8%,71%,69.1%
COC12C=C/C(=C(/C(=O)OCc3ccccn3)C(=O)CCCCCCCCC3(OC)C=C/C(=C(/C(=O)OCc4ccccn4)C(=O)CCCCCCCC1)O3)O2,-9.81% (active),16.8%,34.9%,28.8%,46.3%,-39.1% (active),-36.3% (active),49.7%,7.96% (active),18.5%,-26.9% (active),-23.6% (active),8.34% (active),-0.915% (active),-59.7% (active),-82.6% (active),-76.2% (active)
